Molecules are shown by their SMILES. About 83,000 compounds went through this panel and 20% of them were active in at least one assay; those are over-represented in the sample as a whole.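 Negative percent growth values reflect cell death: -40 means 40% of the cells present at the start died, and -100 means all died.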 Unmarked numbers belong to inactive results. The source made the active and inactive calls. How the source made its calls: active means growth percent below 10; inactive means the rest.

Among the test systems are NCI-H23 lung; NCI-H226 lung; NCI-H322M lung; NCI-H460 lung; NCI-H522 lung; A549/ATCC NSCLC; 786-0 renal; COLO 205 colon; DU-145 prostate; K-562 leukemia; MALME-3M melanoma; MDA-MB-231 breast; SF-268 CNS; SF-295 CNS; SF-539 CNS; UACC-257 melanoma; M14 melanoma; HCT-15 colon; HOP-62 NSCLC; RXF 393 renal.
Common to all, as to test: NCI-60 one-dose screen, 48 h (100 = growth as untreated, 0 = no growth, -100 = all killed)
What all share (details): 10 µM

Consider `O=C(C[n+]1ccccc1)c1ccc2ccccc2c1`, for which the growth in the test with NCI-H23 lung was 88.1%; in the test on NCI-H226 lung it was 96.4%; in the test on NCI-H322M lung, 95.2%; in the test with NCI-H460 lung, 104%; with NCI-H522 lung, 103%; in the test on A549/ATCC NSCLC, 96.7%. In addition, the growth in the test with 786-0 renal was 87.6%; in the test on COLO 205 colon it was 102%; in the test on DU-145 prostate, 87.9%; in the test on K-562 leukemia, 86.6%; with MALME-3M melanoma it was 92.4%; with MDA-MB-231 breast it was 95.2%. The growth in the test on SF-268 CNS was 103%; in the test with SF-295 CNS, 88.2%; in the test with SF-539 CNS it was 97.3%; in the test with UACC-257 melanoma it was 92.6%; with M14 melanoma, 94%; with HCT-15 colon, 109%.
`COc1ccc(S(=O)(=O)NCCCNc2nccc(-c3c(-c4ccc(F)cc4)nc4sccn34)n2)cc1`: the growth in the test with NCI-H226 lung is 68.9%; in the test on NCI-H322M lung, 52.7%; with HOP-62 NSCLC, 79.7%; with NCI-H460 lung, 36.3%; in the test with NCI-H522 lung, 59.3%; with A549/ATCC NSCLC, 32%. Besides, the growth in the test on 786-0 renal was 72.4%; in the test with COLO 205 colon, 26.9%; with DU-145 prostate, 58.8%; in the test on K-562 leukemia, 17.6%; in the test on MALME-3M melanoma, 57.7%; with MDA-MB-231 breast, 75.4%. Moreover, the growth with RXF 393 renal was 68.1%; in the test on SF-268 CNS, 50.6%; with SF-295 CNS, 45.7%; in the test on SF-539 CNS it was 93.7%; in the test with UACC-257 melanoma, 67.7%; in the test on M14 melanoma, 57.3%. The growth with HCT-15 colon is 57.2%.
On to `COc1cc(/C=N/NC(=O)c2ccccc2Nc2cccc(C(F)(F)F)c2)cc(OC)c1OC`, for which the growth is 36.9% in the test with NCI-H226 lung; 47% in the test on NCI-H322M lung; 133% in the test with HOP-62 NSCLC; -17.6% (active) in the test on NCI-H460 lung; 4.06% (active) with NCI-H522 lung; 15% in the test on A549/ATCC NSCLC. For the same compound, the growth in the test on 786-0 renal was 177%; in the test with COLO 205 colon, 54.4%; with DU-145 prostate it was -22.6% (active); in the test with K-562 leukemia it was 12.3%; in the test with MALME-3M melanoma, 11.5%; with MDA-MB-231 breast, 28.5%. The growth in the test with RXF 393 renal is 4.73% (active); with SF-268 CNS, 20.4%; in the test with SF-295 CNS, -14.8% (active); in the test with SF-539 CNS it was -0.572% (active); with UACC-257 melanoma it was 49.6%; with M14 melanoma it was 177%. In the test on HCT-15 colon, the growth was 7.05% (active).
`CN(C)C=Nc1cc(Cl)ccc1Cl`: the growth in the test on NCI-H226 lung is 96.3%; with NCI-H322M lung it was 104%; in the test with HOP-62 NSCLC, 99.9%; with NCI-H460 lung, 116%; with NCI-H522 lung it was 97.2%; in the test with A549/ATCC NSCLC, 92.1%. Also, the growth with 786-0 renal was 111%; in the test with COLO 205 colon, 109%; in the test with DU-145 prostate, 117%; in the test with K-562 leukemia it was 110%; with MALME-3M melanoma, 118%; with MDA-MB-231 breast, 103%. The growth with RXF 393 renal was 112%; in the test on SF-268 CNS, 112%; in the test on SF-295 CNS, 97%; with SF-539 CNS, 111%; in the test with UACC-257 melanoma, 90.2%; with M14 melanoma it was 107%. Besides, the growth in the test with HCT-15 colon was 103%.
In the case of `COc1ccc(-c2nc3sccn3c2-c2nc3c([nH]2)C(=O)c2ccccc2C3=O)cc1`, the growth in the test with NCI-H226 lung is 95.1%; in the test with NCI-H322M lung it was 108%; in the test on HOP-62 NSCLC it was 107%; in the test on NCI-H460 lung, 91.3%; in the test with NCI-H522 lung it was 96.8%; with A549/ATCC NSCLC it was 67.5%. In addition, the growth in the test on 786-0 renal is 89.4%; in the test with COLO 205 colon, 102%; in the test with DU-145 prostate it was 104%; with K-562 leukemia it was 84.8%; in the test with MALME-3M melanoma, 151%; with MDA-MB-231 breast, 96.1%. Also, the growth in the test on RXF 393 renal was 98.2%; in the test on SF-295 CNS it was 87.2%; in the test with SF-539 CNS, 98%; with UACC-257 melanoma, 89.2%; in the test on M14 melanoma, 130%; in the test with HCT-15 colon it was 87.8%.
In the case of `CCCCCCCCCCCCC1C/C=C\CCCC(=O)O1` (configuration not stated), the growth with NCI-H226 lung was 167%; in the test with NCI-H322M lung, 108%; in the test with HOP-62 NSCLC it was 106%; in the test with NCI-H460 lung it was 109%; in the test on NCI-H522 lung it was 98.1%; with A549/ATCC NSCLC it was 80.7%. In addition, the growth was 98.4% in the test on 786-0 renal; 113% with COLO 205 colon; 130% in the test on DU-145 prostate; 101% with K-562 leukemia; 107% in the test with MALME-3M melanoma; 119% in the test on MDA-MB-231 breast. The growth is 103% in the test on SF-268 CNS; 103% in the test with SF-295 CNS; 107% with SF-539 CNS; 118% with UACC-257 melanoma; 100% in the test on M14 melanoma; 97.2% in the test on HCT-15 colon.
As for `Clc1ccc(Nc2ccnc(NCCCNc3ccnc4cc(Cl)ccc34)n2)cc1`, the growth in the test on NCI-H226 lung is 93.7%; in the test on NCI-H322M lung, -16.7% (active); in the test on HOP-62 NSCLC it was 19.6%; in the test on NCI-H460 lung, -28.8% (active); in the test with NCI-H522 lung, -76% (active); in the test with A549/ATCC NSCLC it was -65.1% (active). The growth with 786-0 renal is -98.9% (active); in the test with DU-145 prostate, 9.74% (active); with K-562 leukemia, -56.9% (active); with MALME-3M melanoma, -81% (active); in the test on MDA-MB-231 breast it was -86% (active); in the test on RXF 393 renal it was -89.3% (active). Moreover, the growth in the test with SF-268 CNS was -75.8% (active); with SF-295 CNS, -81.1% (active); in the test on SF-539 CNS it was -96.8% (active); with M14 melanoma it was -80% (active); in the test on HCT-15 colon it was -60.6% (active).
Regarding `CCOC(=O)N1C/C(=C/c2ccc(F)cc2)C(=O)/C(=C/c2ccc(F)cc2)C1`, the growth is -18.7% (active) in the test with NCI-H226 lung; 53.9% in the test with NCI-H322M lung; -12.9% (active) in the test with HOP-62 NSCLC; 3.07% (active) in the test on NCI-H460 lung; -52.4% (active) in the test with NCI-H522 lung; 22% with A549/ATCC NSCLC. Also, the growth with 786-0 renal was -58.7% (active); with COLO 205 colon it was 2.88% (active); in the test with DU-145 prostate, -6.4% (active); in the test on K-562 leukemia, 3.36% (active); with MALME-3M melanoma, -36.8% (active); with MDA-MB-231 breast, -2.86% (active). Moreover, the growth was -83.4% (active) in the test on RXF 393 renal; -12% (active) in the test with SF-268 CNS; -22% (active) in the test on SF-295 CNS; 3.86% (active) in the test on SF-539 CNS; -14.7% (active) in the test with UACC-257 melanoma; -69% (active) in the test with M14 melanoma. In addition, the growth with HCT-15 colon is -63.4% (active).

The values are drawn from PubChem BioAssay (NCI).
